These results are taken from PubChem BioAssay AID1259422 (The Scripps Research Institute Molecular Screening Center, 2018).

Several values for one entry are separate records, joined by “and”; a condition that tells them apart may be missing. Equal entries are not always repeated. Hit rate of the full screen: of about 640,000 compounds, about 9,300 (1.5%) were called active. The list comes from a sample in which actives are over-represented; it also holds similar structures and randomly drawn compounds. Values without a mark were called inactive. Rule as the data show it: active = inhibition above about 32%; inactive = the rest.

This experiment can be described thus: TEAD-YAP interaction inhibition, primary screen, TEAD-YAP interaction inhibitor project, luminescence, HEK-TIYL cells (AID 1259422).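 Also: 0% = median of test compound wells and 100% = reference inhibitor wells.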 Particulars: TEAD-Gal4/YAP UAS-luciferase luminescence, at 9.12 µM, hits give high values.
As to `COc1ccc(-c2cc(C(=O)N3CCCCC3)no2)cc1`, the inhibition is 6.05%.

Turning to `CC1=C(C(=O)OCc2ccccc2)C(c2ccccc2F)CC(=O)N1` (centres undefined), the inhibition is 0.13%.

As for `CCC(CC)=NNC(=O)c1cc(C)nc2ccccc12`, the inhibition is 48.1% (active).

On to `O=C1CN(c2ccccc2F)C(=O)CN1/N=C/c1ccccc1Cl`, for which the inhibition is -10.8%.

Regarding `CC(C)=CC(=O)Nc1ccc2c(c1)OCCO2`, the inhibition was 12.2%.

Take `O=c1c(/C=N/Nc2ccc(C(F)(F)F)cn2)c(Cl)nc2ccccn12`: the inhibition was 52.1% (active).

For `CCN(CC)CCCNC(=O)c1ccc(Cn2c(=S)[nH]c3cc4c(cc3c2=O)OCO4)cc1`, the inhibition is -11.4%.

Regarding `O=C(O)CCn1c(-c2ccccc2)csc1=Nc1ccccc1`, the inhibition was -48.6%.

For `CCOc1ccc(Br)cc1S(=O)(=O)Nc1ccccc1C(=O)O`, the inhibition is 3.25%.

Turning to `CC(Oc1ccc(Cl)cc1Cl)C(=O)Nc1ccc(C(=O)O)cc1` (centres undefined), the inhibition was 11.5%.

On to `O=C(CCl)Nc1c(C(=O)C2CC2)oc2ccccc12`, for which the inhibition was -1.47%.

Regarding `COC(=O)c1sc(NC(=O)C2(C)CC2(Cl)Cl)c(C#N)c1C` (centres undefined), the inhibition was 38.3% (active).

As for `CCOc1ccccc1-c1noc(-c2cccs2)n1`, the inhibition is -16.8%.

On to `Cc1ccc2nc(C3CCN(CC(=O)NCc4ccccc4)CC3)[nH]c2c1`, for which the inhibition was 7.44%.

In the case of `CC(=O)NC1=NN(C(C)=O)C(C)(c2ccc(C)cc2)S1` (centres undefined), the inhibition was 10.1%.

Turning to `N#CC(=C1C(=O)c2ccccc2C1=O)c1nc2ccccc2[nH]1`, the inhibition is -10.3%.

With `CCOC(=O)c1sc2ncn(CC(=O)Nc3cccc(C(F)(F)F)c3)c(=O)c2c1C`, the inhibition is 0.34%.

Consider `COc1ccc(C2CC(=O)C3=C(C2)Nc2ccccc2NC3c2cccc(Cl)c2)cc1` (centres undefined), for which the inhibition is 1.54%.

For the compound `C[C@H]1O[C@@H](O[C@H]2[C@@H](O)C[C@H](O[C@H]3[C@@H](O)C[C@H](O[C@H]4CC[C@]5(C)C6C[C@@H](O)[C@]7(C)[C@@H](C8=CC(=O)OC8)CC[C@]7(O)C6CC[C@@H]5C4)O[C@@H]3C)O[C@@H]2C)C[C@H](O)[C@@H]1O` (some centres undefined), the inhibition is 99.7% (active) and 101% (active).

On to `Oc1c(C(c2ccc(F)cc2)N2CCOCC2)sc2ncnn12` (centres undefined), for which the inhibition was -3.52%.

In the case of `COc1ccc(C[C@@H]2NC(=O)[C@@H]3C[C@H](NCc4cnn(-c5ccccc5F)c4)CN3C2=O)cc1`, the inhibition was 10.7%.

For `Cn1c(SCC(=O)Nc2nnc(-c3ccccc3)s2)nnc1-c1ccccc1`, the inhibition was -17.2%.

On to `COc1cccc(/C=N/Nc2ncnc3nc[nH]c23)c1OC`, for which the inhibition is 37.2% (active).

Turning to `CCOC(=O)C1=CN(C(C)C)C=C(C(=O)OCC)C1c1cccc([N+](=O)[O-])c1`, the inhibition was 4.81%.

Take `CCOc1cc(/C=C(\C#N)c2nc3ncc(Br)cc3[nH]2)ccc1O`: the inhibition was -0.3%.

Turning to `O=C(N/N=C/c1ccccc1Cl)C(=O)N/N=C/c1ccccc1Cl`, the inhibition is 9.07%.

For `Cc1cc(C(=O)N/N=C/c2ccc(Br)c([N+](=O)[O-])c2)n[nH]1`, the inhibition is 6.76%.

Turning to `Cc1ccc2[nH]c3c(c2c1)CCCC3NC=O` (centres undefined), the inhibition is 5.42%.

In the case of `CC(=O)C(C(C)=O)c1cc(Nc2ccc(C)cc2)c2c3c(onc13)-c1ccccc1C2=O`, the inhibition was 3.02%.

With `O=C(O)c1nnn(-c2ccccc2)c1C(=O)O`, the inhibition was 5.21%.

`O=C(c1cccc(Cl)c1)N1CCN(c2ccc([N+](=O)[O-])c(N3CCOCC3)c2)CC1`: the inhibition is 13.5%.

`Cc1nc(N2CCC(NCC(F)(F)F)CC2)nc2cc3c(cc12)CCC3`: the inhibition was -15.4%.

For the compound `COc1ccc(N=C2SC(C(=O)NCCc3ccccc3)CC(=O)N2CCc2ccc(OC)c(OC)c2)cc1` (centres undefined), the inhibition is 7.83%.

Turning to `CCc1ccc(NC(=O)c2ncn[nH]2)cc1`, the inhibition is 47.9% (active).

`COc1ccc2oc(=O)c(S(=O)(=O)c3ccc(C)cc3)cc2c1`: the inhibition is 7.59%.

For the compound `CC(=O)Oc1ccc2occ(C(=O)c3cc4ccccc4o3)c2c1`, the inhibition is 53.6% (active).

Consider `O=C(Oc1cccc(NC(=O)c2ccccc2Cl)c1)c1ccc(Cl)c(S(=O)(=O)N2CCCCC2)c1`, for which the inhibition was -1.45%.

`O=C(CN1C(=O)/C(=C/c2ccccc2)Sc2ccccc21)N1CCCC1`: the inhibition is -1.18%.

For `CCC(=O)C1=C(c2ccc(Cl)cc2)N(C(=O)CC)n2cnnc2S1`, the inhibition is 15.1%.

For `CC(C)(C)NC(=O)c1cc2nc(-c3ccco3)cc(C(F)(F)F)n2n1`, the inhibition was -0.09%.

With `Cc1ccc2[nH]c3c(c2c1)CCCC3NCc1ccccc1` (centres undefined), the inhibition was 53.6% (active).

For the compound `CC(Oc1ccccc1)c1nc(-c2ccccn2)no1` (centres undefined), the inhibition was -32.3%.

Consider `Cc1cc(C(=O)NC(C)c2ccccc2)c2ccccc2n1` (centres undefined), for which the inhibition was 5.1%.

In the case of `COc1ccc(OC)c(C2C=C(c3ccc(Br)cc3)Nc3ncnn32)c1` (centres undefined), the inhibition is 3.26%.

`O=C1/C(=C/c2ccc(-c3ccc([N+](=O)[O-])cc3)o2)C=C(c2ccccc2)N1c1cccc(Br)c1`: the inhibition is 5.51%.

On to `Cc1nc(NC(=O)c2ccc(C(C)(C)C)cc2)sc1C(=O)N1CCOCC1`, for which the inhibition was 13.1%.

With `CC(C(=O)O)c1ccc(NC(=O)OC(C)(C)C)cc1` (centres undefined), the inhibition was 32.1% (active).

As to `COc1cccc(/C=N/NC(=O)C(=O)Nc2cccc3ccccc23)c1O`, the inhibition is 65.7% (active).

For `O=C(O)c1cccc(OCC(O)Cn2cnc3ccccc32)c1` (centres undefined), the inhibition is 10%.

On to `CCOc1ccc(S(=O)(=O)Nc2cc(C)cc(C)c2)cc1`, for which the inhibition was -1.15%.

`O=C(NCCOc1ccccc1)c1ccc2nc(NCCN3CCOCC3)sc2c1`: the inhibition is -44.4%.

In the case of `C/C(CC(=O)NC1CCCC1)=N\NC(=O)COc1cccc(C)c1`, the inhibition is -8.3%.

As for `c1ccc(-n2ncc3c(Oc4cccc5cccnc45)ncnc32)cc1`, the inhibition is 42.7% (active).

With `N#Cc1c(-c2ccc(F)cc2)cc(C2CC2)nc1SCCN1C(=O)c2ccccc2C1=O`, the inhibition was 7.65%.

As to `Cc1ccc2nc3[nH]c4ccccc4c3nc2c1`, the inhibition was 35% (active).

For `CC(=O)Nc1ccc2nc(NC(=O)c3ccc(S(=O)(=O)N4CCCCC4)cc3)sc2c1`, the inhibition was 1.92%.

For `COc1cc(Nc2nc(Nc3cccc(N(C)C)c3)nc3nc[nH]c23)cc(OC)c1OC`, the inhibition was 46% (active).

As to `CC1=C(C(=O)Nc2cc(Cl)ccc2C(=O)O)SCCO1`, the inhibition is 5.44%.

Turning to `Cc1cc(NC(=O)Cc2nn(C)c(=O)c3ccccc23)ccc1Br`, the inhibition is 4.56%.

As to `Cc1ccccc1OCC(=O)Nc1ncc(Cc2cccc(Cl)c2)s1`, the inhibition was 50.4% (active).

On to `CC(C)NC(=O)Cn1nc2n(CC(=O)NC3CCCCC3C)c3ccccc3n2c1=O` (centres undefined), for which the inhibition is 1.58%.

For the compound `Cc1ccnc(NC(=O)Cc2ccc(Cl)cc2)n1`, the inhibition was 0.25%.

Take `Cc1ccc(NC(=O)C(=O)NCCC2CCCCN2S(=O)(=O)c2ccc(C)cc2)cc1` (centres undefined): the inhibition is 17.1%.

`CCOC(=O)c1sc(NC(=O)c2cccc(Cl)c2)c(C(=O)OCC)c1C`: the inhibition is -1.99%.

For the compound `COC(=O)c1ccc(NC(=O)c2ccc(C)o2)cc1`, the inhibition is -47%.

For the compound `CCc1ccc(CC(=O)N2CC(=O)Nc3ccccc32)cc1`, the inhibition was 49.8% (active).

In the case of `CCCCN(CCCC)C(=O)Nc1nc2ccccc2[nH]1`, the inhibition was 59.5% (active).

As to `Nc1c(C(=O)OCC(=O)NCc2ccc3c(c2)OCO3)[nH]c(=O)[nH]c1=O`, the inhibition was -6.24%.

Regarding `CCN(CC)c1ccc2cc(-c3nc4ccccc4[nH]3)c(=N)oc2c1`, the inhibition is 76.8% (active).

Regarding `CCC(=O)N(CCO)Cc1cc2cc(CC)ccc2[nH]c1=O`, the inhibition was 10.6%.

`Cc1ccc(C(=O)COC(=O)c2ccc(-n3cnnn3)cc2)cc1`: the inhibition was 11.7%.

On to `Cc1ccccc1-n1c(SCC#N)nc2c(sc(=S)n2-c2ccccc2C)c1=O`, for which the inhibition is -17.8%.

For the compound `COc1ccc(-c2cn3cc(C(=O)O)ccc3n2)cc1`, the inhibition is 15.8%.

As to `Cn1c(=O)n(C)c2cc(/C=C3/SC(=Nc4ccc(F)cc4)NC3=O)ccc21`, the inhibition is -33.4%.

Regarding `O=C(Nc1ccc(Br)cc1)c1cc2ccccc2c(=O)o1`, the inhibition is -8.82%.

For the compound `CCOC(=O)c1cnc2nc(NCc3cccc(OC)c3)[nH]n2c1=O`, the inhibition is 3.92%.

As for `COc1cccc(-c2nnc(SCC(=O)Nc3ccccc3)n2-n2cccc2)c1`, the inhibition was 47.3% (active).

Take `CCCCCCCc1ccc(C(=O)Oc2ccc(Br)cc2)cc1`: the inhibition was 8.27%.

For the compound `Cc1ccc(S(=O)(=O)CCc2nnc(NC(=O)c3ccc([N+](=O)[O-])cc3)s2)cc1`, the inhibition was -5.17%.

As to `CCc1ccc(NC(=O)CSC2=C(C#N)C(c3ccco3)C(C(=O)Nc3ccc(Cl)cc3)=C(C)N2)cc1` (centres undefined), the inhibition is 26.3%.

With `C=CCSc1nnc2c3ccccc3n(CCc3ccccc3)c2n1`, the inhibition is 41.4% (active).

As to `C/C(=N\NC(=O)Cc1cccn1C)c1ccc(O)cc1`, the inhibition was -12.8%.

For the compound `Nc1ccc(Sc2ccccc2[N+](=O)[O-])cc1`, the inhibition was -0.16%.

In the case of `CCOC(=O)c1sc2nc(C)nc(N3CCCCC3)c2c1C`, the inhibition is -2.79%.

With `CS(=O)(=O)c1ccc(C(=O)OCC(=O)c2ccc3c(c2)OCCO3)cc1[N+](=O)[O-]`, the inhibition is 2.27%.

Regarding `O=C(O)c1cc(-c2ccc(-c3ccccc3)cc2)nc2ccccc12`, the inhibition was 84.8% (active).

With `Nc1c(C(=O)c2ccc(Br)cc2)sc2nc3c(cc12)CCCC3`, the inhibition is -11.1%.

`CC(=O)N1CCC(N(C(=O)CSCCNC(=O)c2ccccc2Cl)C2CC2)CC1`: the inhibition was 2.5%.

For `Cc1nc(N2CCN(c3ccccn3)CC2)c2c(C)c(C(=O)Nc3ccccc3C(F)(F)F)sc2n1`, the inhibition was -2.56%.
